Test results: PubChem BioAssay

system: XIP peptide (Xip251-270) binding; experiment: small-molecule binders of XIP peptide, primary screen, biochemical, small-molecule microarray, fluorescence 635/667 nm, 0.1 µg/mL protein (AID 1182); settings: fluorescent protein binding, 635 nm, higher = more signal, called active from +8 up or from −8 down

Composite z-score, inactive:
O=C(c1ccccc1)N1C(=O)[C@]2(Cc3ccccc31)N=C(c1ccc(OCCCO)cc1)O[C@@H]2c1ccccc1 0.409
COc1ccc([Si](C)(C)[C@@H]2[C@@H](CCO)O[C@]3(C(=O)N(Cc4ccccc4)c4ccc(N5CCOC5=O)cc43)[C@H]2C)cc1 0.849
O=C1C2C=CC(C(O)c3ccco3)N(Nc3ccccc3F)C2C(=O)N1c1ccccc1 (configuration not stated) 0.36
CC(C)(C)OC(=O)COc1cccc(C(=O)CCN2CCOCC2)c1 0.123
CS(=O)(=O)CCOC(=O)C1=CC(CCCO)=CC(c2ccc(CN3CCCC3)cc2)N(Cc2sc3ccccc3c2Cl)C=C1C(=O)OCCS(C)(=O)=O (configuration not stated) 0.814
COC(=O)[C@@]1(Cc2ccc(F)cc2)[C@H]2c3cc(C(=O)N(C)C)n(CCc4ccc(OC)c(Br)c4)c3C[C@H]2CN1C(=O)c1ccccc1 -0.192
COc1ccc([Si](C)(C)[C@@H]2[C@@H](CC(=O)N3Cc4ccccc4C[C@H]3CO)O[C@]3(C(=O)N(Cc4ccc(N5C(=O)c6cccc7cccc5c67)cc4)c4ccccc43)[C@H]2C)cc1 0.685
